Most compounds without a hit are left out; they make up all but 19% or so of the library.
TDP1 cell noCPT = qHTS for Inhibitors of human tyrosyl-DNA phosphodiesterase 1 (TDP1): qHTS in cells in absence of CPT. Potency, µM (series often up to 46.2 µM), for inactives: at the top dose activity change, negative = growth inhibition, most hits filed as inhibitors. AID 686978, 2013. DT40 Tdp1-/- hTDP1 cells, no CPT, ATP luminescence, 48 h. 15% of 420,000 active; note: potency is the fitted concentration of half-maximal effect; nearly all actives have a fitted effect of over 55% in size
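Growth of hTDP1-complemented DT40 Tdp1-knockout cells is measured by ATP luminescence after at least 48 hr compound exposure at 37 °C, with DMSO substituting for the 20 nM CPT used in the parallel screen.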
HT1080-NT tox = kills 2HG-producing HT-1080-NT fibrosarcoma cells | HT-1080-NT fibrosarcoma viability, CellTiter-Glo ATP luminescence, 48 h | Potency, µM (titrated, usually from 46.1 µM), inactives show top-dose activity, negative = less viability, most hits filed as cytotoxic | 1.6% of 360,000 active | AID 686970;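 note: NT is the 2HG producing partner of a matched IDH1 knockdown line; potency is the fitted concentration of half-maximal effect; 0% = DMSO-treated cells and -100% = media-only wells without cells; nearly all actives have a fitted effect of over 55% in size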
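Fibrosarcoma NT cells, 750 per well in 5% FBS RPMI, were exposed to compound for 48 hours. Viability: CellTiter-Glo luminescence.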
TDP1 cell CPT = DT40-hTDP1 cell growth loss with CPT; chicken DT40 Tdp1-/-;hTDP1 cells + 20 nM CPT, ATP luminescence, 48 h; 12% of 420,000 active; AID 686979; Potency, µM (highest dose often 46.2 µM), inactives show at the top dose activity change, negative = growth inhibition, actives largely listed as inhibitors; note: potency is the fitted concentration of half-maximal effect; nearly all actives have a fitted effect of over 55% in size
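Cell growth measured by CellTiter-Glo luminescence after a minimum 48 h, 37 C compound exposure with 20 nM CPT in Tdp1-knockout DT40 cells stably expressing hTDP1, seeded 400/well; qHTS titration format.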
HT1080 IDH1KD tx = kills HT-1080 cells with IDH1 knockdown; HT-1080 IDH1 knockdown viability, ATP luminescence, 48 h; Potency, µM (top dose mostly 46.1 µM), without a hit: top-dose activity, negative = toxicity, hits mostly cytotoxic; 2% of 360,000 active; AID 686971;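 note: potency is the fitted concentration of half-maximal effect; 0% = DMSO wells and -100% = cell-free medium wells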
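HT-1080-IDH1KD cells (IDH1 knocked down), 750/well in RPMI with 5% FBS, treated with compound 48 h at 37 degrees C. Viability by CellTiter-Glo luminescence, normalised to DMSO and no-cell wells; concentration-response curves classed.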
IL1B secr inh = inhibitors of inflammasome signaling (IL-1 beta secretion) | THP-1 LPS/ATP IL-1B secretion, AlphaLISA, 16 h; active compounds read low | activity change, % at 57.5 µM | 4.7% of 360,000 active | AID 743279; in the data active = activity change below about -50%; inconclusive = mostly about -30% to -49%
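THP-1 cells pretreated 1 hr with compounds (up to 57.5 uM final), then stimulated with LPS (250 ng/mL final) plus ATP (1.25 mM final); secreted IL-1B measured by AlphaLISA after 16 hr, decreased signal indicating inhibition.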
Starred values were filed as active, the others as inactive; ? = inconclusive; / = not tested or not shown; [ ] = dose if it differs, or a comment. Unless noted, calls come from the whole dose curve; as a rule, active = well fitted curve in the direction sought with a large enough effect; inconclusive = small, poorly fitted or top-dose-only effect, or another doubt; inactive = no such curve, though single readings can be large; an effect the other way counts as inactive or inconclusive. Unless noted, % is set by controls: 0 for no effect and ±100 for the full control effect.

SMILES | TDP1 cell noCPT | HT1080-NT tox | TDP1 cell CPT | HT1080 IDH1KD tx | IL1B secr inh
COc1ccc(C(=O)N/N=C/c2cc(Br)ccc2O)cc1OC | 3.3µM* | ? | 2.3µM* | ? | 124
CCN1CCN(c2ccc(NC(=O)COc3ccccc3Cl)cc2)CC1 | 18µM* | -8% | ? | -8% | -17
COc1ccccc1-c1c(C)nn2c(N3CCOCC3)cc(C)nc12 | 19% | 2% | -1% | -3% | 30
CCN(CC)c1ccc(NC(=O)c2cc(OC)cc(OC)c2)c(C)c1 | 1.3µM* | 3.7µM* | 1.3µM* | 4.6µM* | 7
C=CCn1c(SC)nc2sc3c(c2c1=O)CCc1ccccc1-3 | ? | -4% | ? | -4% | 84
CCOC(=O)c1sc(N/N=C/c2ccccc2)nc1C | ? | ? | ? | -19% | -5
COc1ccc(Cc2noc(CN3CCNC(=O)CC3)n2)cc1OC | 5% | 18% | -1% | 4% | -10
COc1ccc(C2C=C(C)Nc3nc4ccccc4n32)cc1 (stereo unspecified) | 18µM* | -3% | -4% | -6% | 21
Cc1nc2c(ccc3c([N+](=O)[O-])cccc32)c(C)c1C | -29% | 16% | -20% | 0% | 1
COc1ccc(-c2cc(C(=O)NC(C)c3ccccn3)c3ccccc3n2)cc1OC (stereo unspecified) | 21µM* | -3% | 23µM* | 0% | -15
COC(=O)c1ccccc1NC(=O)Nc1c(C)n(C)n(-c2ccccc2)c1=O | 24% | 3% | -1% | 15% | 0
CC(C)c1ccc(N(CC(=O)NCC2CCCO2)C(=O)Cn2nnc(-c3cccs3)n2)cc1 (stereo unspecified) | 0% | 9% | -27% | -1% | -25
N#CC1=C(SCC(=O)NC2CC2)NC(=O)C(C#N)C12CCCCC2 (stereo unspecified) | -13% | 10% | -1% | 1% | 23
CCCCN(CCCC)CCCNC(=O)c1cc(-c2ccc(Cl)s2)nc2ccccc12 | 15µM* | / | 13µM* | / | /
CC(C)Cn1c(N)c(C(=O)COC(=O)c2ccccc2C(=O)c2ccccc2)c(=O)n(C)c1=O | 9.2µM* | -6% | 16µM* | -4% | 11
COC(=O)CC/C(O)=C1/C(=N)CC(C)(C)CC1=O | -1% | 10% | 5% | 21% | ?
COc1ccccc1CN(Cc1cc2cc(C)cc(C)c2[nH]c1=O)Cc1nnnn1CC1CCCO1 (stereo unspecified) | 23µM* | ? | ? | ? | 0
Cc1ccc(N2CC(C(=O)OCC(=O)c3ccc(C)c([N+](=O)[O-])c3)CC2=O)cc1 (stereo unspecified) | -17% | 14% | 0% | 10% | 17
CC(C)(C)OC(=O)C[C@@H]1C/C=C\C[C@H](CC(=O)N(CCO)Cc2ccccc2)C(=O)N2CCC[C@H]2COC1=O | ? | 1% | ? | 2% | -2
Cc1cccc(C)c1Nc1c(-c2ccccn2)nc2ccc(Cl)cn12 | ? | / | 6% | / | /
Brc1ccc([C@H]2CN3CCSC3=N2)cc1 | -10% | ? | -14% | 2% | -8
NC(c1ccccc1)c1csc(NC(=O)NCC2CCCCC2)n1 (stereo unspecified) | -76% | ? | -84% | ? | -19
C=CCC1NS(=O)(=O)OC2CCCC12 (stereo unspecified) | -8% | 0% | -8% | -4% | -25
CCOc1ccccc1C(=O)N1CCN=C1SCc1cccnc1 | -7% | -2% | -5% | 6% | -1
COc1cc(CN(C)CC2CCCN(CCc3ccc(F)cc3)C2)c(Cl)cc1O (stereo unspecified) | -29% | -4% | -3% | -9% | 5
SMILES | TDP1 cell noCPT | HT1080-NT tox | TDP1 cell CPT | HT1080 IDH1KD tx | IL1B secr inh
COc1ccc(OC)c(CCNC(=O)C(=O)Nc2ccc3nc4n(c(=O)c3c2)CCCCC4)c1 | 15µM* | 0% | 13µM* | 0% | -15
CC(C)(C)c1ccccc1OCC(=O)Nc1ccccc1C(=O)NCc1cccnc1 | 16µM* | ? | ? | ? | -90*
COc1ccc(Cl)cc1NC(=O)CCCC(=O)c1ccccc1 | ? | 10% | 21µM* | -7% | ?
Cc1ccc(-c2noc(CSc3ccccc3)n2)cc1 | -11% | 29% | 2% | 17% | 11
O=C(Nc1ccccc1)C(c1ccccc1)c1ccccc1 | -27% | 2% | -2% | 0% | -11
CCOC(=O)Cc1csc(NC(=O)Nc2ccc(OC(F)(F)F)cc2)n1 | 18µM* | -28% | ? | ? | -17
O=C(COc1cccc(C(F)(F)F)c1)Nc1nnc(C2CC2)s1 | -11% | 12% | 0% | 9% | -2
CCCN(C(=O)COC(=O)CSc1ccc([N+](=O)[O-])cc1)C1CCS(=O)(=O)C1 (stereo unspecified) | ? | 5% | ? | 9% | 0
CCCC(=O)c1cc(O)c(O)cc1O | 17µM* | / | ? | / | /
COc1cc(C(=O)NC2CCCCCCC2)cc(OC)c1OC | ? | 19% | 21% | 7% | 41
CCOC(=O)c1scc(-c2ccc(C)cc2)c1S(=O)(=O)N1CCN(c2ccccc2F)CC1 | 18µM* | / | 15µM* | / | /
O=C(N/C=C/n1cnc2cc(C(F)(F)F)ccc21)c1ccccc1 | 6% | 0% | 3% | -4% | -5
O=C(C[C@H]1C[C@H](C(=O)N2CCOCC2)[C@@]2(CCC3CCCC3)c3[nH]c4ccc(Cl)cc4c3CCN2C1=O)NCCc1ccccn1 | 16µM* | -2% | 16µM* | 4% | -11
Cc1ccc(NCC(=O)N=Nc2c(O)[nH]c3ccc([N+](=O)[O-])cc23)cc1 | 23µM* | ? | ? | ? | 67

Source: PubChem BioAssay (National Center for Advancing Translational Sciences (NCATS))
